# Assay results published in PubChem BioAssay (NCATS).
# Inconclusive results are not listed. Active and inactive are the calls of the source. Calls come from the whole dose curve; as a rule, active = well fitted cell-killing curve with a large enough effect; inconclusive = small, poorly fitted or top-dose-only effect, or effect the other way; inactive = no such curve, though single readings can be large or run the other way.
# Assay: Quantitative High-Throughput drug screen in 47 multiple myeloma cell lines against the NCATS MIPE library collection: PCM6_Riken cell viability assay (AID 1919870); note: nearly all actives have a fitted effect of over 30% in size
# Conditions: CellTiter-Glo ATP, 48 h; series mostly up to 45.8 µM; viability (% of control): at the top concentration
# Source text: PI: Beverly A. Mock Ph.D.
# Laboratory of Cancer Biology and Genetics,
# Center for Cancer Research, National Cancer Institute,
# National Institute of Health, Bethesda, Maryland
# Drug resistance and disease progression are common in multiple myeloma (MM) patients, underscoring the need for new therapeutic combinations. […] We hypothesized that effective combinations would reduce MYC expression and enhance p16 activity. […] These preclinical data identify potentially useful drug combinations for evaluation in drug-resistant MM and reveal potential mechanisms of combined drug sensitivity.
# Described herein is the primary MIPE qHTS used to cherrypick compounds. Validated compounds were then further tested for potential synergistic activiy.
# [1] Peat TJ, Gaikwad SM, Dubois W, Gyabaah-Kessie N, Zhang S, Gorjifard S, Phyo Z, Andres M, Hughitt VK, Simpson RM, Miller MA, Girvin AT, Taylor A, Williams D, D'Antonio N, Zhang Y, Rajagopalan A, Flietner E, Wilson K, Zhang X, Shinn P, Klumpp-Thomas C, McKnight C, Itkin Z, Chen L, Kazandijian D, Zhang J, Michalowski AM, Simmons JK, Keats J, Thomas CJ, Mock BA. Drug combinations identified by high-throughput screening promote cell cycle transition and upregulate Smad pathways in myeloma. Cancer Lett. 2023 Aug 1;568:216284. doi: 10.1016/j.canlet.2023.216284. Epub 2023 Jun 24. PMID: 37356470; PMCID: PMC10408729.
# SEQUENCE No. (e.g., 1, 2, 3, etc.); […] (e.g., Cells, Incubation, Reagent, etc.); VALUE and DESCRIPTION.
# 1; Cells; 5 uL; white, solid bottom 1536-well Greiner assay plate.
# 2; Compounds; 23 nL; Kalypsis pin tool (Wako USA) equipped with a 1536-well pin head to transfer to the assay plates.
# 3; Incubation; 48 hours; 37C incubation.
# 4; Reagent;5uL; CellTiter Glo (Promega).
# 5; Detector; 425V; Luminescence; Viewlux PerkinElmer.
# NOTES (numbers refer to Sequence numbers above)
# 1. The cell-based screening methods employed in this study were like those previously published. Briefly, the corresponding myeloma cell lines were screened in 1,536-well plates with 500 cells, 5-uL per well for inhibition of cell viability (assessed by measuring ATP levels with CellTiterGlo).
# 2. NCATS MIPE 4.0 library of approved and investigational drugs were added using the Kalypsis pin tool. Wells treated with DMSO only for 100% viability and media only for 0% viability were used as controls.
# 3. The assay plates were covered and incubated for 48 hours in a 37C, 5% CO2 incubator with controlled humidity.
# 4. After 48 hours, CellTilter-GloTM luminescent substrate mix (Promega) reagent was added to the assay plate and plates we incubated for 5 min at room temperature.
# 5. Signal was measured as median relative luminescence units on a ViewLux (PerkinElmer) multiplate reader.
# [1] Heske CM, Davis MI, Baumgart JT, Wilson K, Gormally MV, Chen L, Zhang X, Ceribelli M, Duveau DY, Guha R, Ferrer M, Arnaldez FI, Ji J, Tran HL, Zhang Y, Mendoza A, Helman LJ, Thomas CJ. Matrix Screen Identifies Synergistic Combination of PARP Inhibitors and Nicotinamide Phosphoribosyltransferase (NAMPT) Inhibitors in Ewing Sarcoma. Clin Cancer Res. 2017 Dec 1;23(23):7301-7311. doi: 10.1158/1078-0432.CCR-17-1121. Epub 2017 Sep 12. PMID: 28899971; PMCID: PMC6636827.
# Potency is the fitted concentration of half-maximal effect.
SMILES,Potency,viability (% of control)
c1cc(OCCN2CCCCC2)cc(-c2n[nH]c3ccc(-c4ncn[nH]4)cc23)c1,16.6 µM (active),
CC1(C)C(N(O)C(=O)Nc2ccc(Cl)cc2)N(c2ccc(Cl)cc2)C(=O)N1CC(=O)NN=CC=Cc1ccc([N+](=O)[O-])o1 (stereo not given),9.35 µM (active),
Cc1cccc(-c2[nH]c(C(C)(C)C)nc2-c2ccc3c(c2)OCO3)n1,0.833 µM (active),
CC(C)=CCCC(C)=CCCC(C)=CCCC(C)=CCCC(C)=CCCC(C)=CCCC(C)=CCCC(C)=CCCC(C)=CCO,,115% (inactive)
COc1cc2c(cc1Cc1cccc(Cl)c1F)c(=O)c(C(=O)O)cn2[C@H](CO)C(C)C,16.6 µM (active),
CCC(=O)OCC(=O)[C@@]1(OC(=O)CC)[C@@H](C)C[C@@H]2[C@H]3CCC4=CC(=O)C=C[C@]4(C)[C@@]3(F)[C@@H](O)C[C@@]21C,7.43 µM (active),
COc1ccc2c(c1)c(C1=C(c3c[nH]c4ccccc34)C(=O)NC1=O)cn2CCCN(C)C,23.5 µM (active),
CN(C)CCCNC(=O)c1ccc(-c2cc(O)c3ncccc3c2)cc1,,88.1% (inactive)
CC[C@H](CC#N)OC(=O)N[C@@H](C)c1cccc(NC(=O)Nc2ccc(-c3cnco3)c(OC)c2)c1,1.32 µM (active),
COc1c(C)c2c(c(O)c1CC=C(C)CCC(=O)O)C(=O)OC2,,98.2% (inactive)
C=CCc1cccc(C=NNC(=O)CN2CCN(Cc3ccccc3)CC2)c1O,26.4 µM (active),
C=CC[N+]1([C@H]2C[C@H]3[C@@H]4CC[C@H]5C[C@H](O)[C@@H](N6CCOCC6)C[C@]5(C)[C@@H]4CC[C@]3(C)[C@H]2OC(C)=O)CCCC1,,121% (inactive)
O=C(Nc1cccc(Cl)c1)Nc1ncc(CCNc2ncnc3ccsc23)s1,5.26 µM (active),
C[C@@H](N)c1ccc(C(=O)Nc2ccnc3[nH]ccc23)cc1,16.6 µM (active),
CN(C)CCOc1ccc(C(=C(CCCl)c2ccccc2)c2ccccc2)cc1,3.72 µM (active),
CCOC(=O)c1c(CSc2ccccc2)n(C)c2cc(Br)c(O)c(CN(C)C)c12,16.6 µM (active),
CC(C)N(CCCNC(=O)Nc1ccc(C(C)(C)C)cc1)C[C@H]1O[C@@H](n2cc(Br)c3c(N)ncnc32)[C@H](O)[C@H]1O,23.5 µM (active),
Cc1nc(NC(=O)N2CCC[C@@H]2C(N)=O)sc1-c1csc(C(C)(C)C)n1,4.69 µM (active),
C[C@@H]1[C@H](O)[C@@H](C)C=CC=CC=CC=CC=CC=CC=C[C@H](O[C@@H]2O[C@H](C)[C@H](O)[C@H](N)[C@@H]2O)C[C@@H]2O[C@](O)(C[C@@H](O)C[C@@H](O)[C@H](O)CC[C@@H](O)C[C@@H](O)CC(=O)O[C@H]1C)C[C@H](O)[C@@H]2C(=O)O,3.32 µM (active),
Cc1c(C(=O)Nc2ccc(N3C[C@@H](C)O[C@@H](C)C3)nc2)cccc1-c1ccc(OC(F)(F)F)cc1,,117% (inactive)

SMILES,Potency,viability (% of control)
Cc1ccc2c(c1)C(=O)[C@]1(O)CCN(c3ccccc3)C1=N2,,119% (inactive)
CC(=O)OCC(=O)[C@@]1(O)CC[C@H]2[C@@H]3CCC4=CC(=O)C=C[C@]4(C)[C@@H]3[C@@H](O)C[C@@]21C,,103% (inactive)
Nc1ncnc2c1c(-c1cccc(OCc3ccccc3)c1)cn2C1CC(CN2CCC2)C1 (stereo not given),26.4 µM (active),
CC(C)(F)C[C@H](N[C@@H](c1ccc(-c2ccc(S(C)(=O)=O)cc2)cc1)C(F)(F)F)C(=O)NC1(C#N)CC1,,98.4% (inactive)
Fc1ccc(C(c2ccc(F)cc2)N2CCN(CC=Cc3ccccc3)CC2)cc1,5.9 µM (active),
N#CC(c1ccc(Cl)cc1)c1c(Cl)cc(-n2ncc(=O)[nH]c2=O)cc1Cl (stereo not given),23.5 µM (active),
COc1ccc2ccc(=O)oc2c1CC=C(C)C,,92% (inactive)
CS(=O)(=O)c1ccc(C2=C(c3ccccc3)C(=O)OC2)cc1,,98.8% (inactive)
COc1ccc(-c2nc3ccc(C4=NNC(=O)CC4C)cc3[nH]2)cc1 (stereo not given),,108% (inactive)
CCCCCOC(=O)Nc1nc(=O)n([C@@H]2O[C@H](C)[C@@H](O)C2O)cc1F (stereo not given in full),,89.1% (inactive)
CC1(C)[C@H]2CC[C@]3(C)[C@@H](C(=O)C=C4[C@@H]5C[C@@](C)(C(=O)O)CC[C@]5(C)CC[C@]43C)[C@@]2(C)CC[C@@H]1O,,111% (inactive)
C[C@@H](O)[C@H]1C(=O)N2C(C(=O)OCOC(=O)C(C)(C)C)=C(SC3CN(C4=NCCS4)C3)[C@H](C)[C@H]12,23.5 µM (active),
CNc1nc(-c2ccc3c(N)n[nH]c3c2)cc(N2C[C@@H](C(=O)NC3CCCCC3)CC[C@@H]2C)n1,18.7 µM (active),
OC[C@H]1O[C@@H](OCCc2ccc(O)cc2)[C@H](O)[C@@H](O)[C@H]1O,,102% (inactive)
O=c1cc(-c2ccc(O)c(O)c2)oc2cc(O)cc(O)c12,,110% (inactive)
CSc1cccc(Nc2ncc3cc(-c4c(Cl)cccc4Cl)c(=O)n(C)c3n2)c1,0.187 µM (active),
Cc1ccccc1-n1c(Cn2nc(-c3cccc(O)c3)c3c(N)ncnc32)nc2cccc(C)c2c1=O,5.9 µM (active),
O=C(O)c1nc(=O)[nH]c(=O)[nH]1,,128% [at 23.2 µM] (inactive)
CC(C)C[C@@H](C(=O)N[C@H](C(=O)OC1CCCC1)c1ccccc1)[C@H](O)C(=O)NO,18.7 µM (active),
COc1cc(Nc2nc3ccccc3nc2NS(=O)(=O)c2ccc(NC(=O)c3ccc(C)c(OC)c3)cc2)cc(OC)c1,2.35 µM (active),
